The source made the active and inactive calls. How the source made its calls: active means hit-call score of the fitted dose curve at least 0.9, where 1 is the maximum; inactive means score below 0.9.
Assays:
Details in all cases: mRNA level, 48 h; actives raise or lower the signal
[1] = read-out: Tumor necrosis factor receptor superfamily member 6 (Homo sapiens) (UniProt P25445); assay: LTEA_HepaRG_FAS: Life Technologies and Expression Analysis (LTEA) Assay for Fas cell surface death receptor (FAS) using HepaRG (AID 2283447)
How it was run: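 FAS transcript level was measured by TaqMan qRT-PCR against three housekeeping genes after 48 h chemical exposure. Cells were HepaRG, 0.5% DMSO vehicle, with a top concentration of 100 uM and half-log dilutions over eight points, in duplicate.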

[2] = read-out: Fatty acid synthase (Homo sapiens) (UniProt P49327); assay: LTEA_HepaRG_FASN: Life Technologies and Expression Analysis (LTEA) Assay for Fatty Acid Synthase (FASN) using HepaRG (AID 2283448)
How it was run: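 Cells were plated, cultured 48 h, switched to serum-free induction medium, then dosed in duplicate (max 100 uM, half-log dilutions, 0.5% DMSO) for 48 h. RNA was then isolated and FASN quantified by qRT-PCR.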

[3] = read-out: Cyclin D2 (CCND2), CCND2 (gene 894); assay: LTEA_HepaRG_CCND2: Life Technologies and Expression Analysis (LTEA) Assay for Cyclin D2 (CCND2) using HepaRG (AID 2283449)
How it was run: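 CCND2 transcript levels, quantified by qRT-PCR and normalised to three housekeeping genes, were fitted bidirectionally against 0.5% DMSO. HepaRG cultures were dosed 48 h in duplicate with an 8-point half-log series up to 100 uM.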

[4] = read-out: Cyclin Dependent Kinase Inhibitor 1A (CDKN1A), CDKN1A (gene 1026); assay: LTEA_HepaRG_CDKN1A: Life Technologies and Expression Analysis (LTEA) Assay for Cyclin Dependent Kinase Inhibitor 1A (CDKN1A) using HepaRG (AID 2283450)
How it was run: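 Differentiated human HepaRG cells, pre-cultured 48 h, were exposed in duplicate for 48 h in serum-free induction medium to eight half-log concentrations up to 100 uM (0.5% DMSO). CDKN1A mRNA was measured by qRT-PCR, normalized to ACTB/GAPDH/POLR2A, bidirectionally fitted versus DMSO.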

[5] = read-out: Cyclin D1 (CCND1), CCND1 (gene 595); assay: LTEA_HepaRG_CCND1: Life Technologies and Expression Analysis (LTEA) Assay for Cyclin D1 (CCND1) using HepaRG (AID 2283451);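 on AC50: TaqMan qRT-PCR transcript level normalised to ACTB GAPDH and POLR2A housekeeping genes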
How it was run: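 Differentiated human HepaRG cells in serum-free induction medium were exposed 48 h to eight half-log concentrations up to 100 uM in 0.5% DMSO; mRNA quantified by TaqMan qRT-PCR, normalized to ACTB, GAPDH, POLR2A, fitted bidirectionally versus DMSO.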

[6] = read-out: catalase (CAT), CAT (gene 847); assay: LTEA_HepaRG_CAT: Life Technologies and Expression Analysis (LTEA) Assay for catalase (CAT) using HepaRG (AID 2283452);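 on AC50: TaqMan qRT-PCR signal normalized to ACTB GAPDH and POLR2A housekeeping genes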
How it was run: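 Expression of CAT was quantified by TaqMan qRT-PCR with ACTB/GAPDH/POLR2A normalization after 48 h chemical exposure of HepaRG. Eight-point half-log series, top 100 uM, in 0.5% DMSO; gain or loss fitted against vehicle.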

[7] = read-out: flavin-containing dimethylaniline monooxygenases 3 (FMO3), FMO3 (gene 2328); assay: LTEA_HepaRG_FMO3: Life Technologies and Expression Analysis (LTEA) Assay for flavin-containing dimethylaniline monooxygenases 3 (FMO3) using HepaRG (AID 2283453)
How it was run: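 FMO3 transcript quantified by TaqMan qRT-PCR against three housekeeping genes after 48 h chemical exposure of HepaRG cells. Eight-point half-log series, top 100 uM, 0.5% DMSO vehicle; phenobarbital 1mM induction control; up- or down-regulation fitted.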

[8] = read-out: Cytochrome P450 (CYP1A1), CYP1A1 (gene 1543); assay: LTEA_HepaRG_CYP1A1: Life Technologies and Expression Analysis (LTEA) Assay for Cytochrome P450 (CYP1A1) using HepaRG (AID 2283454)
How it was run: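 Differentiated HepaRG cells in serum-free induction medium were exposed in duplicate for 48 h to eight half-log concentrations up to 100 uM in 0.5% DMSO. CYP1A1 mRNA was quantified by TaqMan qRT-PCR, normalized to ACTB, GAPDH and POLR2A.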

[9] = read-out: CFLAR gene, CFLAR (gene 8837); assay: LTEA_HepaRG_CFLAR: Life Technologies and Expression Analysis (LTEA) Assay for CFLAR gene using HepaRG (AID 2283455)
How it was run: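 Transcript level by qRT-PCR (normalized to ACTB, GAPDH and POLR2A) after 48 h chemical exposure of HepaRG cells, top concentration 100 uM with half-log steps, 0.5% DMSO vehicle, duplicates; fitted bidirectionally against DMSO baseline.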

[10] = read-out: Forkhead box O1 (FOXO1), FOXO1 (gene 2308); assay: LTEA_HepaRG_FOXO1: Life Technologies and Expression Analysis (LTEA) Assay for Forkhead box O1 (FOXO1) using HepaRG (AID 2283456)
How it was run: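 FOXO1 transcript quantified by qRT-PCR after 48 h chemical exposure (top 100 uM, half-log steps, 0.5% DMSO) of HepaRG cells, housekeeping-normalized (ACTB/GAPDH/POLR2A). Changes fitted in both directions relative to vehicle.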

[11] = read-out: growth arrest and DNA damage 45 (GADD45A), GADD45A (gene 1647); assay: LTEA_HepaRG_GADD45A: Life Technologies and Expression Analysis (LTEA) Assay for growth arrest and DNA damage 45 (GADD45A) using HepaRG (AID 2283458)
How it was run: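 Transcript induction or loss, quantified by TaqMan qRT-PCR against three housekeeping genes, is the read-out. HepaRG cells received chemicals for 48 h across eight half-log concentrations from 100 uM in 0.5% DMSO; gain and loss fitted relative to DMSO.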

[12] = read-out: Forkhead box O3 (FOXO3), FOXO3 (gene 2309); assay: LTEA_HepaRG_FOXO3: Life Technologies and Expression Analysis (LTEA) Assay for Forkhead box O3 (FOXO3) using HepaRG (AID 2283459)
How it was run: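 FOXO3 transcript measured by qRT-PCR (normalized to ACTB, GAPDH, POLR2A) after 48 h exposure of HepaRG cells in serum-free induction medium. Duplicates, eight half-log concentrations up to 100 uM, 0.5% DMSO; gain or loss fitted against DMSO.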

[13] = read-out: ABC Transporter (ABCB1), ABCB1 (gene 5243); assay: LTEA_HepaRG_ABCB1: Life Technologies and Expression Analysis (LTEA) Assay for ABC Transporter (ABCB1) using HepaRG (AID 2283460)
How it was run: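 ABCB1 transcript level measured by TaqMan qRT-PCR against three housekeeping genes after 48 h chemical exposure of differentiated HepaRG cells. Top concentration 100 uM, half-log steps, eight points, 0.5% DMSO vehicle; bidirectional fit relative to DMSO.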

[14] = read-out: growth arrest and DNA damage 45 (GADD45B), GADD45B (gene 4616); assay: LTEA_HepaRG_GADD45B: Life Technologies and Expression Analysis (LTEA) Assay for growth arrest and DNA damage 45 (GADD45B) using HepaRG (AID 2283461)
How it was run: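 Differentiated HepaRG cells, plated 48 h then switched to serum-free induction medium, were exposed 48 h in duplicate to eight half-log concentrations from 100 uM in 0.5% DMSO; mRNA quantified by qRT-PCR, normalized to ACTB/GAPDH/POLR2A, bidirectional fit versus DMSO.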

[15] = read-out: ABC Transporter (ABCB11), ABCB11 (gene 8647); assay: LTEA_HepaRG_ABCB11: Life Technologies and Expression Analysis (LTEA) Assay for ABC Transporter (ABCB11) using HepaRG (AID 2283463)
How it was run: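 ABCB11 transcript levels quantified by TaqMan qRT-PCR against three housekeeping genes after 48 h chemical exposure of HepaRG cultures. Concentrations up to 100 uM in half-log steps, 0.5% DMSO vehicle; both induction and suppression scored.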

[16] = read-out: ABC Transporter (ABCC2), ABCC2 (gene 1244); assay: LTEA_HepaRG_ABCC2: Life Technologies and Expression Analysis (LTEA) Assay for ABC Transporter (ABCC2) using HepaRG (AID 2283464)
How it was run: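 HepaRG cells were plated 48 h, switched to serum-free induction medium, then exposed in duplicate for 48 h to 8 concentrations (top 100 uM, half-log steps, 0.5% DMSO). ABCC2 mRNA was measured by qRT-PCR normalized to ACTB/GAPDH/POLR2A; bidirectional fitting versus DMSO.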

[17] = read-out: ATP-citrate lyase (ACLY), ACLY (gene 47); assay: LTEA_HepaRG_ACLY: Life Technologies and Expression Analysis (LTEA) Assay for ATP-citrate lyase (ACLY) using HepaRG (AID 2283466)
How it was run: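 ACLY mRNA quantified by qRT-PCR on Fluidigm arrays against three housekeeping genes, after 48 h chemical treatment of HepaRG cells (top concentration 100 uM, half-log steps, 0.5% DMSO vehicle). Up- or down-regulation fitted relative to DMSO.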

[18] = read-out: Broad substrate specificity ATP-binding cassette transporter ABCG2 (Homo sapiens) (UniProt Q9UNQ0); assay: LTEA_HepaRG_ABCG2: Life Technologies and Expression Analysis (LTEA) Assay for ABC Transporter (ABCG2) using HepaRG (AID 2283465)
How it was run: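 ABCG2 transcript was quantified by TaqMan qRT-PCR against three housekeeping genes in HepaRG cells. Cells were treated in duplicate for 48 h across an 8-point half-log series up to 100 uM, with 0.5% DMSO vehicle. Gain or loss versus DMSO was fit.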

[19] = read-out: ABC Transporter (ABCC3), ABCC3 (gene 8714); assay: LTEA_HepaRG_ABCC3: Life Technologies and Expression Analysis (LTEA) Assay for ABC Transporter (ABCC3) using HepaRG (AID 2283462)
How it was run: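 HepaRG cells in serum-free induction medium were exposed for 48 h in duplicate to 8-point half-log concentrations topping at 100 uM in 0.5% DMSO. ABCC3 mRNA was measured by qRT-PCR normalized to ACTB, GAPDH and POLR2A, with bidirectional fitting versus DMSO.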

Measured: AC50

Sequence of Broad substrate specificity ATP-binding cassette transporter ABCG2 (Homo sapiens) (Q9UNQ0 whole entry, looked up): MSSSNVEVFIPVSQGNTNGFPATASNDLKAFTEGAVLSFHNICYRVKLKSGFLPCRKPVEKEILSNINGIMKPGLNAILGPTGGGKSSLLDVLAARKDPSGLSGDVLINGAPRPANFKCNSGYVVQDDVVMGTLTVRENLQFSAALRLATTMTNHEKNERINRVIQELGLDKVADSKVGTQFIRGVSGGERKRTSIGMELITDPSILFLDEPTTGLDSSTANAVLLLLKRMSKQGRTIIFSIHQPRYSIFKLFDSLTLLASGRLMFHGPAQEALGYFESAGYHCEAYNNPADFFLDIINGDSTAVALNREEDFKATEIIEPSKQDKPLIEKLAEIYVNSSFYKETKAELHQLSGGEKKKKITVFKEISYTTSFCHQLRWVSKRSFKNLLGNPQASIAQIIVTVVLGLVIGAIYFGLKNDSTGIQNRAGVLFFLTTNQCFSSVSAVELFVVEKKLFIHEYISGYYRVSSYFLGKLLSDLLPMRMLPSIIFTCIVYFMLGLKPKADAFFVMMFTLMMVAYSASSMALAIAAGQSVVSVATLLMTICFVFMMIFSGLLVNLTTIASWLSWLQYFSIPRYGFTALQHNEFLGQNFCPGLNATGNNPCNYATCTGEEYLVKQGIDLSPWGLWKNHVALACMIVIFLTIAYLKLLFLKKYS
Sequence of Fatty acid synthase (Homo sapiens) (P49327 whole entry, looked up): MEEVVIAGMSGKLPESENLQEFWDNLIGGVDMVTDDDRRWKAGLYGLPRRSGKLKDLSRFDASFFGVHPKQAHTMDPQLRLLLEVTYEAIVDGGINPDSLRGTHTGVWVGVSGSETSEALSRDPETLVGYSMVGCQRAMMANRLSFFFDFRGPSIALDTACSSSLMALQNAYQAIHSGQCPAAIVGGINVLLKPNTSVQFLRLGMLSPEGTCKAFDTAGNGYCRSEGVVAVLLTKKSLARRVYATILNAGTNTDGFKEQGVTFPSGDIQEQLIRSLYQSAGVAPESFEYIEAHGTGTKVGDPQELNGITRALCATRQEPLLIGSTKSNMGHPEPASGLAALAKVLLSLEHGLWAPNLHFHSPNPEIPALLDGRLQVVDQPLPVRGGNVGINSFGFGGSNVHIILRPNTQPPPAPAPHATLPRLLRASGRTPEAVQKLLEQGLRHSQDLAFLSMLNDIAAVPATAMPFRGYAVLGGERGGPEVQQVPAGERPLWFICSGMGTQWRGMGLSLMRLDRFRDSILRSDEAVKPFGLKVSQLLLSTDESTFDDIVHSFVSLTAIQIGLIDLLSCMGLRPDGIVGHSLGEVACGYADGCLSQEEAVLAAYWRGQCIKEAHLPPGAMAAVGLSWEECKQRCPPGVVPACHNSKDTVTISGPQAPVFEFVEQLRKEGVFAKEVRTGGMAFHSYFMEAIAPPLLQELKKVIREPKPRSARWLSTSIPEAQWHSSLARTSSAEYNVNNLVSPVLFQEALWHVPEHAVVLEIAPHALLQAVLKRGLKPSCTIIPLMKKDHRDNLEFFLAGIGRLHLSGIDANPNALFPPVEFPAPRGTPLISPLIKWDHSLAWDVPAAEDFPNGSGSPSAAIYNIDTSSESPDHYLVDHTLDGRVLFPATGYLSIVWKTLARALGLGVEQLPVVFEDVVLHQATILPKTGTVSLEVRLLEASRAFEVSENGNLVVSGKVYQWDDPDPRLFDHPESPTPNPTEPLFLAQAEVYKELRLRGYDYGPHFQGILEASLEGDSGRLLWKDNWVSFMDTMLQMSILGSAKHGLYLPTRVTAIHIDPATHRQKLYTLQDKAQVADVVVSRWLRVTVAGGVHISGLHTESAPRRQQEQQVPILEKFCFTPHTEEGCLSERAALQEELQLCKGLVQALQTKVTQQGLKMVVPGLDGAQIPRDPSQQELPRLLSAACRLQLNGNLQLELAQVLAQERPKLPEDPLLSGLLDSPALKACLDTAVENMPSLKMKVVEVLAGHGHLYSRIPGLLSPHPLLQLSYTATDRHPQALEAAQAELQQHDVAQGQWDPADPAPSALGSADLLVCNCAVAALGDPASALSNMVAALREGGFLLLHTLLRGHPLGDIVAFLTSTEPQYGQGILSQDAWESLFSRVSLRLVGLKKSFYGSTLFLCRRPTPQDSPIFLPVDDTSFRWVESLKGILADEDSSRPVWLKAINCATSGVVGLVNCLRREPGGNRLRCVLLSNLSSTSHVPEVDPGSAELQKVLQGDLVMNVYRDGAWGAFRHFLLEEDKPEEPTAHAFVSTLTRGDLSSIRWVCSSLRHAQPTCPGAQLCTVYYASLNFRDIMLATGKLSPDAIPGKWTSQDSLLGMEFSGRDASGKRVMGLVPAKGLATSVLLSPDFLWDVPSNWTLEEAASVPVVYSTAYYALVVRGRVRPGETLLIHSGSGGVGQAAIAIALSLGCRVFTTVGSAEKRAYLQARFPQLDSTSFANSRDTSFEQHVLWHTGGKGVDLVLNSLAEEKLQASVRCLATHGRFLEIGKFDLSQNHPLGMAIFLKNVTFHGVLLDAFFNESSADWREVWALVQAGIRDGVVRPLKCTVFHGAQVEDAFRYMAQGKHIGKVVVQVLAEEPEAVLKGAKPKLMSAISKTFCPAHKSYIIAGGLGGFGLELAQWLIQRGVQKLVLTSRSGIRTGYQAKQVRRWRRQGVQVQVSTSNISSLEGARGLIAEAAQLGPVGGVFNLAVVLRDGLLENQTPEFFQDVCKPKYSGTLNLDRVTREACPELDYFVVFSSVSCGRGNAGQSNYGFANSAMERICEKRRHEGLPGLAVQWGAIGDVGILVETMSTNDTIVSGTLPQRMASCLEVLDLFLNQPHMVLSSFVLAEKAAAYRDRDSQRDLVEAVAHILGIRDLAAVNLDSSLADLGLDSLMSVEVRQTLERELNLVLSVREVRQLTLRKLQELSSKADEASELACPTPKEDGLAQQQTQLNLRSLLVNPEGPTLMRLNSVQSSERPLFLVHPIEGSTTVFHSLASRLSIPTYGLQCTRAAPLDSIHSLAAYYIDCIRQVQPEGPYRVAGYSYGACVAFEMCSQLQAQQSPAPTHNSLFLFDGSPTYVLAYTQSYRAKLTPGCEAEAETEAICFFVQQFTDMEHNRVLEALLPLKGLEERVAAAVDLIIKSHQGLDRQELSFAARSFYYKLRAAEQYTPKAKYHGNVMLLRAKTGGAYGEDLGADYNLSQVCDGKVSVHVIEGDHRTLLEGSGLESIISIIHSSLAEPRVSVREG

NCCO
active: [8] 50 µM
not listed: [18] | [19]
inactive: all other assays above

NC(=O)Cn1c(=O)cc(CCN2CCN(c3nccc4sccc34)CC2)c2ccc(F)cc21
active: [2] 29.5 µM | [4] 50 µM | [8] 10.1 µM | [10] 50 µM | [13] 36.6 µM
not listed: [11] | [18] | [19]
inactive: all other assays above

Nc1ccc(S(=O)(=O)c2ccc(N)cc2)cc1
not listed: [19]
inactive: all other assays above

CC1(C)NC(=O)NC1=O
not listed: [11] | [18] | [19]
inactive: all other assays above

CC=Cc1ccc(O)c(OC)c1
active: [8] 50 µM
not listed: [11] | [19]
inactive: all other assays above

COc1cc(-c2nc(NC(=O)c3cc4cc(C)cc(C)c4n3CC(=O)O)sc2CCC2CCCCC2)c(OC)cc1Cl
active: [1] 20.8 µM | [5] 18.4 µM | [6] 7.6 µM | [7] 8.16 µM | [9] 19.8 µM | [10] 42.2 µM | [11] 15.2 µM | [12] 20.6 µM | [13] 11.4 µM | [14] 2.18 µM | [15] 7.37 µM | [16] 7.35 µM | [18] 24.5 µM | [17] 12 µM
inactive: [2] | [3] | [4] | [8] | [19]

Nc1nc(N)c2nc(CNc3ccc(C(=O)N[C@@H](CCC(=O)O)C(=O)O)cc3)cnc2n1
active: [2] 0.0999 µM | [15] 0.104 µM
inactive: all other assays above

— PubChem BioAssay (EPA / NIEHS)
